Bioassay records (PubChem)
MBD2 inh: blocks human MBD2 binding to methylated DNA | AID 686964 | TR-FRET, MBD2 binding to methylated oligonucleotide | Q9UBB5 | inhibition, % at 4.4 µM | 370,000 tested, 0.31% active; in the data active means inhibition above about 13%
Target sequence (Q9UBB5 whole entry, looked up): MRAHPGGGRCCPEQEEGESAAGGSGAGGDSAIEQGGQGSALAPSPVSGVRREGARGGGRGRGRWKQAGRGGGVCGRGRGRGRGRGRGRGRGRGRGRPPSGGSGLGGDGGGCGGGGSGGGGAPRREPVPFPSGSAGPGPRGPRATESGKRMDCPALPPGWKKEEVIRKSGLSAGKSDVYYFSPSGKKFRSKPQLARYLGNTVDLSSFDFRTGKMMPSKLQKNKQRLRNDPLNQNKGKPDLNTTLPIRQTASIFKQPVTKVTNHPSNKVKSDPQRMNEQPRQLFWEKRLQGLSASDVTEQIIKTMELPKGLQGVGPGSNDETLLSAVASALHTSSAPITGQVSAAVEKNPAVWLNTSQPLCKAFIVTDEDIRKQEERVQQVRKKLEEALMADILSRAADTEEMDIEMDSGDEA
UHRF1 MBD2 ctr: human UHRF1 methylated DNA binding inhibitors | 370,000 tested, 0.75% active | UHRF1 binding to methylated oligo, TR-FRET | AID 687016 | inhibition, % at 4.4 µM; in the data active means inhibition above about 21%;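 further: UHRF1 SRA domain binding a hemimethylated CpG hairpin DNA probe; 0% = median of test compound wells and 100% = reference inhibitor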
rCAG binder: r(CAG) repeat RNA binding | TO-PRO-1 dye displacement fluorescence | inhibition, % at 3 µM | 370,000 tested, 1.3% active;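 active means inhibition above the plate cutoff, the mean of all test compounds on that plate plus 3 SD, cut at about 35% in these data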;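 further: 0% = DMSO alone and 100% = 100 µM mitoxantrone as full dye displacement; higher means more dye released from RNA so lower well fluorescence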
LEDGF integ inh: blocks HIV-1 LEDGF/p75-dependent DNA integration | TR-FRET IN-LEDGF/p75 DNA integration, Eu/Cy5 | inhibition, % at 3.7 µM | 370,000 tested, 0.64% active | AID 743269;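 active means inhibition above the screen-wide mean plus 3 SD, cut at about 13% in these data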;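 further: signal is the Cy5 over europium emission ratio at 671 and 618 nm; 0% = plate median of compound wells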
ABHD5 PLIN5 PPI: blocks binding of human ABHD5 to perilipin-5; Split G. princeps luciferase complementation, luminescence, 4 h; inhibition, % at 4 µM; 360,000 tested, 0.78% active; AID 602281;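 active means inhibition above the mean inhibition across every tested compound plus 3 SD, cut at about 22% in these data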;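 further: 0% = DMSO only wells and the 100% control is not disclosed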
PRMT1 FP inh: blocks human protein arginine methyltransferase 1; Q99873; recombinant PRMT1, activity-based probe fluorescence polarization; inhibition, % at 2.79 µM; 370,000 tested, 1.3% active; AID 652257;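 active means inhibition above about 21% made by adding two undisclosed values, limit read from the data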
IN multimer up: HIV-1 integrase multimerization activation, counter-screen; shares compounds with LEDGF integ inh; TR-FRET HIV-1 integrase multimerization, biochemical; activation, % at 7.7 µM; 2,000 tested, 17% active; AID 1053131; in the data active means activation above about 8.9%
TR-FRET interf: counter-screen for LEDGF/p75 integration inhibitors: TR-FRET optical interference; inhibition, % at 7.7 µM; 2,000 tested, under 10 active; TR-FRET optical interference counterscreen, HIV-1 IN multimerization; shares compounds with LEDGF integ inh; AID 1053135;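 active means inhibition above the mean over all tested compounds plus 3 SD, which no compound reached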;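 further: 0% = integrase with antibodies and DMSO and 100% = antibodies without integrase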
LEDGF integ conf: confirmation of HIV-1 LEDGF/p75-dependent integration inhibitors; shares compounds with LEDGF integ inh; TR-FRET LEDGF/p75-dependent HIV-1 integration, biochemical; inhibition, % at 3.7 µM; 2,000 tested, 36% active; AID 1053136; in the data active means inhibition above about 14%
Numbers without * were called inactive; . = not tested or not shown. Hits are enriched below; roughly 4.1% of the tested compounds scored in any of these assays.

SMILES	MBD2 inh	UHRF1 MBD2 ctr	rCAG binder	LEDGF integ inh	ABHD5 PLIN5 PPI	PRMT1 FP inh	IN multimer up	TR-FRET interf	LEDGF integ conf
Cc1ccc(C2NC(=O)c3c(sc(C)c3C)N2)c(O)c1 (centres undefined)	2	5	29	2	-3	15	.	.	.
C[C@H]1COc2cccc(F)c2S(=O)(=O)N1C	0	0	2	2	.	0	.	.	.
CCCCc1c(-c2ccccc2OC)ncn1Cc1ccccc1F	-2	-3	1	5	.	-3	.	.	.
O=S1(=O)c2ccccc2-c2c(nnn2CC2CCCCC2)CN1C1CC1	-4	-1	2	-3	.	1	.	.	.
O=C(O)c1nn(-c2cccc(Cl)c2)c(=O)cc1O	0	1	4	17*	3	1	0	-2	-2
O=C(Cc1csc(N2CCOCC2)n1)N/N=C/c1ccc(O)c(O)c1O	1	5	15	55*	-15	8	44*	-157	60*
Cc1cc(=O)[nH]c(SCC(=O)NCc2ccco2)n1	3	8	7	20*	5	2	-1	6	21*
COc1ccc(CNc2ccc(N3CCN(C(C)=O)CC3)cc2)cc1OC	-4	-1	7	15*	-15	1	4	-19	0
C=C[C@]1(C)C=C2CC[C@H]3[C@@](C)(CCC[C@@]3(C)C(=O)O)[C@@H]2CC1	.	.	.	.	1	.	.	.	.
O=C(NNC(=O)c1cc(-c2cccnc2)nc2ccccc12)Nc1ccc(Cl)cc1	-2	-2	23	-4	-11	-2	.	.	.
O=[N+]([O-])c1cc2ccccc2c(O)c1O	-16	-5	7	18*	-51	13	4	-20	30*
Clc1ccc(CNc2ncccn2)cc1	3	4	-1	-5	4	7	.	.	.
COC(=O)CCC[C@H](C)[C@@H](NS(=O)(=O)c1ccc(C)cc1)C(C)(C)C	9	1	-2	40*	.	6	0	-2	-5
CC1(C(=O)NS(=O)(=O)c2ccc(Cl)cc2)CCN1C(=O)CCc1ccccc1 (centres undefined)	1	-2	11	4	-6	-3	.	.	.
Cc1c(NC(=O)c2cccc(NC(=O)Cc3ccc(F)cc3)c2)c(=O)n(-c2ccccc2)n1C	1	0	4	19*	-2	0	0	-2	-5
COc1cccc(C2CC(c3ccc(Cl)cc3Cl)Nc3nc(N)nn32)c1 (centres undefined)	0	14	-8	4	21	0	.	.	.
O=C(c1ccccc1)N1CCN(S(=O)(=O)c2ccccc2)CC1	4	-2	-1	44*	1	1	0	-2	-4
Cc1ccc(-c2c(C(=O)NC3CCCC3)oc(=O)c3ccccc23)cc1	4	2	3	6	.	-7	.	.	.
COc1ccc(NC(=O)c2nc3ccccc3s2)cc1	0	-5	0	0	-2	-2	.	.	.
Cc1cc2c(c(=O)n1Cc1cccnc1)C(c1ccccc1)C(C#N)=C(N)O2 (centres undefined)	-4	-2	0	1	-2	-4	.	.	.
CC(C)(C)OC(=O)N1CCC(C(=O)N[C@@H](Cc2ccccc2)C(=O)O)(c2ccccc2)CC1	-3	-1	5	18*	-1	-2	2	-8	15*
Cc1ccc(N=Cc2cccc(O)c2O)c(C)c1	-6	-3	15	31*	-46	20	1	-3	75*
COc1ccc(-c2cc(C(=O)Nc3cccc(O)c3)no2)cc1	-4	1	4	38*	0	-3	1	-4	-7
COc1cc(C2Nc3ccc4ncccc4c3C3=C2C(=O)CCC3)ccc1O (centres undefined)	-13	-9	3	27*	-2	5	2	-10	-13
COc1ccc(-n2c(SCC(=O)c3ccc4ccccc4c3)nnc2-c2ccccc2)cc1	-2	-2	12	1	.	-2	.	.	.
SMILES	MBD2 inh	UHRF1 MBD2 ctr	rCAG binder	LEDGF integ inh	ABHD5 PLIN5 PPI	PRMT1 FP inh	IN multimer up	TR-FRET interf	LEDGF integ conf
COC(=O)c1cc(C)sc1NC(=O)C1CC=CCC1C(=O)O (centres undefined)	-1	-1	4	-1	7	-1	.	.	.
NC(c1csc(Nc2ccc(C(F)(F)F)cn2)n1)C1CCCCC1 (centres undefined)	-2	-3	17	18*	0	-1	0	-1	-4
CN(C(=O)COC(=O)c1cncc(Br)c1)C1CCCCC1	7	3	1	16*	4	1	-2	8	-3
NC(c1csc(Nc2cc(Oc3ccccc3)ncn2)n1)C1CCCCC1 (centres undefined)	-7	-2	15	13*	-7	-4	0	1	-7
COC(=O)[C@]12C[C@H](CC(=O)NCc3ccc(C)o3)C(=O)N(Cc3ccccc3)C1=C[C@H](C(C)(C)C)O[C@@H]2C	-6	1	4	5	.	12	.	.	.
COc1ccc(OC)c(NC(=O)COC(=O)/C=C/c2ccco2)c1	5	15	15	22*	9	23*	1	-6	-4
O=C(O)c1cc(-c2ccco2)nn1-c1cccc(Cl)c1	6	28*	25	15*	6	20	1	-4	11
O=C1Nc2cnc(Cl)nc2Nc2ccc(Cl)cc21	-3	-1	3	-2	.	-3	.	.	.
COC(=O)[C@]12C[C@H](CC(=O)N3CCC(c4ccccc4)CC3)C(=O)N(Cc3ccc(Cl)cc3Cl)C1=C[C@H](C(C)(C)C)O[C@@H]2C	-7	-4	4	0	.	-1	.	.	.
CCn1c(=O)n(CC(=O)N2CCCC2)c(=O)c2ccccc21	0	-2	3	3	.	0	.	.	.
C=CCn1c(N)c(C(=O)Nc2ccccc2)c2nc3ccccc3nc21	-5	-9	17	21*	-15	1	2	-7	0
Cc1ccc(C(=O)O)cc1N1C(=O)c2cccc3c([N+](=O)[O-])ccc(c23)C1=O	0	19	19	14*	6	22*	3	-12	27*
COc1ccc(C(=O)NCc2ccc3c(c2)cc(C)n3C)cc1	-9	-3	15	-3	10	12	.	.	.
CCOC(=O)C1=CCN(S(=O)(=O)c2cccc(Cl)c2)C1c1cccc(Br)c1 (centres undefined)	-2	-2	4	0	.	-1	.	.	.
